CYP2C19 activ = cytochrome P450 2C19 (human) activation | P33261 | recombinant CYP2C19, luciferin-H EGE luminescence; active compounds read high; 0 = fully inhibited enzyme, 1 = untreated enzyme | 96,000 tested, under 10 active | AID 1025 | activation factor at 5 µM;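 active = activation factor of at least 2 at 5 µM in the primary screen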
Target sequence (P33261 whole entry, looked up): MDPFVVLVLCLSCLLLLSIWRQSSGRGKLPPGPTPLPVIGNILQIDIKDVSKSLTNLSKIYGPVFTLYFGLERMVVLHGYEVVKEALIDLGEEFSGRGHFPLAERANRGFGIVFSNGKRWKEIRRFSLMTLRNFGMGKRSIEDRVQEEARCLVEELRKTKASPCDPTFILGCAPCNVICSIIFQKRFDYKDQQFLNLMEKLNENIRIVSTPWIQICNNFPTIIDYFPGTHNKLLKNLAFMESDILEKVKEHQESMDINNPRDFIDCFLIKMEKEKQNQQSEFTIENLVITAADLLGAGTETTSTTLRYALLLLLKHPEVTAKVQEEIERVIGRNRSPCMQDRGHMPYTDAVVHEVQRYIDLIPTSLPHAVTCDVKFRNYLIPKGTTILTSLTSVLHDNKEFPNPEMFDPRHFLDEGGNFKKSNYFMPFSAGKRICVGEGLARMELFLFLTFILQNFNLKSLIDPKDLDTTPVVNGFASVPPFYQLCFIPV
CYP2C9 inh = blocks human cytochrome P450 2C9; AID 777; 96,000 tested, 20% active; P11712; CYP2C9 Supersomes, luciferin-H conversion, luminescence; inhibition, % at 5 µM;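 active = blocking of liver enzyme CYP2C9 beyond about 50% at 5 µM, limit read from the data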
CYP2C19 inhib = inhibitors of human CYP2C19; P33261; CYP2C19 Supersomes, luciferin-H EGE luminescence, 30 min; inhibition, % at 5 µM; 96,000 tested, 21% active;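 active = CYP2C19 inhibition above a set limit at 5 µM in the primary screen, cut at about 50% in these data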
PostGolgi ctrl = growth of the yeast control strain, post-Golgi counter-screen. efflux-deficient yeast background strain, growth absorbance A615, 16 h. 98,000 tested, 5% active. AID 738. inhibition, % at 10 µM
CYP2C9 act = CYP2C9 (human) activation | recombinant CYP2C9, luciferin-H conversion, luminescence; active compounds read high; factor 1 = untreated enzyme, 0 = blocked | P11712 | activation factor at 5 µM | 96,000 tested, 1.4% active;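 active = activation factor of 2 or more for CYP2C9 at a 5 µM dose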
PostGolgi yeast = growth inhibition of a yeast mutant, post-Golgi transport screen; post-Golgi transport phenotypic cell assay; inhibition, % at 10 µM; 98,000 tested, 0.9% active;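 note: yeast cells grown in 1536-well plates; yeast grown about 18 h at 30C before absorbance read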
Large screens that a line does not name were inactive. Hits are enriched below; roughly 32% of the tested compounds scored in any of these assays. Cut-off read from the data, not from the text of the source, unless noted: active = inhibition above about 30%; inactive = the rest.

CCOc1ccccc1C(=O)OCC(=O)Nc1ccc(N2CCCCC2)cc1	none
CCNC(=S)N/N=C/c1cccs1	none
CS(=O)(=O)c1ccc(Cl)c(S(=O)(=O)NCc2ccccc2)c1	none
CCOC(=O)N1CCN(C(=O)CN(C2CCCCC2)S(=O)(=O)c2ccc(C)cc2)CC1	none
CCOC(=O)CNC(=O)CSc1nc(NCc2ccccc2)nc(N(C)C)n1	CYP2C19 inhib 53.1
O=C1c2ccc(Oc3ccc4c(c3)C(=O)N(CCCO)C4=O)cc2C(=O)N1CCCO	none
Cc1cc(NC(=O)CSc2nc3ccccc3c(=O)n2CCCC(=O)NCc2ccccc2)n[nH]1	CYP2C9 inh 78, CYP2C19 inhib 87
COC(=O)n1c(SC)nc2ccccc21	none
CC(C)CCOCc1nc2sc3c(c2c(=O)[nH]1)CCC(C)C3 (stereo unspecified)	CYP2C9 inh 72, CYP2C19 inhib 54
CCOc1cc(C(=O)OCC(=O)c2c(N)n(C)c(=O)n(C)c2=O)cc(OCC)c1OCC	none
CCOC(=O)c1c(NC(=O)C2c3ccccc3Oc3ccccc32)sc(C(C)=O)c1C	CYP2C9 inh 94.4
c1ccc(Cc2nc3ccccc3o2)cc1	none
COC(=O)c1cccc(NC(=O)/C=C/c2cccc([N+](=O)[O-])c2)c1	none
Cc1ccc(OCCCC(=O)N2CCOCC2)cc1	CYP2C19 inhib 75
CC1=C(C(=O)OC(C)C)C(c2c[nH]c3ccccc23)n2ncnc2N1 (stereo unspecified)	CYP2C19 inhib 60.7
O=c1c2ccccc2n(Cc2ccc(Cl)cc2)c(=O)n1Cc1ccco1	PostGolgi ctrl 75 (no result: CYP2C19 activ, CYP2C9 inh, CYP2C19 inhib, CYP2C9 act)
CC12CCC(C(=O)Nc3ccccc3Br)(C/C1=N\O)C2(C)C (stereo unspecified)	none
Cc1c(NC(=O)C2C3C=CC(C3)C2C(=O)O)c(=O)n(-c2ccccc2)n1C (stereo unspecified)	none
Cc1cc(C)nc(NC(=O)Cc2cccs2)n1	none
Cn1c(=O)c2c(nc(Br)n2CCSc2nnnn2-c2ccccc2)n(C)c1=O	none
CCOc1cc(N2CCOCC2)c(OCC)cc1NC(=O)C(NC(=O)c1ccco1)C(C)C (stereo unspecified)	none
CC(c1nnc(SCC(=O)c2c(N)n(C)c(=O)n(C)c2=O)n1-c1ccc(Cl)cc1)N(C)C (stereo unspecified)	PostGolgi ctrl 37.4
CC1CN(c2nc3c(c(=O)[nH]c(=O)n3C)n2Cc2ccccc2F)CC(C)O1 (stereo unspecified)	none
CCOc1ccc(-c2nc(N)nc(C)c2-c2ccc(OC)c(OC)c2)c(O)c1	none
NC(=O)c1nn(-c2ccccc2)nc1N	none
Cc1ccc(NC(=O)c2cc(N3CCOCC3)nc3ccccc23)cc1	none
COc1ccc(N(CC(=O)NC2CCCCC2)S(=O)(=O)c2cccnc2)cc1	CYP2C9 inh 65, CYP2C19 inhib 53
COCCNC(=O)c1ccc2c(=O)n(Cc3ccco3)c(SCC(=O)NC3CCCC3)nc2c1	CYP2C9 inh 80.6, CYP2C19 inhib 51.7
O=C(CNC(=O)Cc1ccccc1)NCC(=O)OCC(=O)c1cccc2ccccc12	CYP2C9 act 3.6
COc1ccc(S(=O)(=O)N2CCCN(CC(=O)Nc3ccc(OC)c(Cl)c3)CC2)cc1	CYP2C19 inhib 59
Cc1cc(N2CCN(C)CC2)nc2ccc(NC(=O)c3ccc(Br)o3)cc12	PostGolgi ctrl 32.1
CC1(C)OC(=O)C(=NNc2ccc(Cl)cc2)C(=O)O1	none
CC(C)(Oc1ccc(Cl)cc1)C(=O)N/N=C/c1cn[nH]c1-c1ccccc1	CYP2C9 inh 71.8, CYP2C19 inhib 71.5
CC(C)(C)NS(=O)(=O)c1ccc(Oc2ncc(C(F)(F)F)cc2Cl)cc1	none
Cc1ccc(Cn2ccc(NC(=O)CCSc3nc(-c4ccco4)cc(C(F)(F)F)n3)n2)cc1	CYP2C9 inh 93, CYP2C19 inhib 81, PostGolgi ctrl 50
N/C(=N\OC(=O)C(c1ccccc1)c1ccccc1)c1cccnc1	CYP2C9 inh 51, PostGolgi ctrl 39
CCOC(=O)c1sc(NC(=S)NC(=O)CC(C)C)cc1C	none
CCOC(=O)c1c(NC(=O)CSc2nnc(C)c(=O)[nH]2)sc2c1CCCC2	CYP2C9 inh 98
Cc1nnc(NC(=O)c2oc3c(ccc4ccccc43)c2C)s1	none
O=C(NCCc1ccc(Cl)cc1)C1CCN(c2cnccn2)CC1	CYP2C9 inh 66, CYP2C19 inhib 52
COc1ccc(-c2[nH]c(-c3ccc(C)cc3)nc2SCC(=O)NCc2ccco2)cc1OC	CYP2C19 inhib 63.9
Cc1c(-n2cc(C(=O)c3cc(Br)ccc3O)cc(C#N)c2=O)c(=O)n(-c2ccccc2)n1C	CYP2C9 inh 64
Cc1nn(C(C)(C)C)c(OC(=O)c2cccs2)c1S(=O)(=O)c1ccccc1	CYP2C9 inh 87
COc1ccc(C(NC(C)=O)c2ccc3cccnc3c2O)c(OC)c1 (stereo unspecified)	CYP2C19 inhib 58.5 (no result: PostGolgi ctrl, PostGolgi yeast)
Clc1cccc(Cl)c1CSc1nnc(-c2sccc2-n2cccc2)o1	none

Screening results (PubChem)
